Experimental data published in ChEMBL document CHEMBL3988442, “University of Dundee, Small-Polar-MMV Screening Library” (2021).
The campaign covered roughly 48,000 compounds. About 13,000 (27%) showed an effect of 50% or more. This is one part of the list.

The compounds below were run on Wolbachia pipientis (assay: Anti-Wolbachia Cell-Based Screen). Details: 5 µM.
Type: functional
Design: scale not given: in the data most compounds retested in dose-response had high values
In the case of `O=C(O)C(F)(F)F.O=C(c1ccoc1)N1CCC2(CC1)COC(COc1ccccn1)C2` (centres undefined), the “Percent Effect” value is reported as 19.26%. With `CCn1c(CN(C)C)nnc1C1CCN(Cc2ccccc2)CC1` the “Percent Effect” value was 3.823%. `CC(=O)N(c1ccc(C)cc1)c1nc(CN2CCCC(C)C2)cs1` (centres undefined) was tested, and the “Percent Effect” value was 4.19%. `CO[C@H]1CCN(Cc2c(C)noc2C)[C@@H]2CN(Cc3cccnc3)C[C@H]12.O=C(O)C(F)(F)F.O=C(O)C(F)(F)F.O=C(O)C(F)(F)F` was tested, and the “Percent Effect” value was 114.1%. With `Cc1nc2ccc(C(=O)N(CCC#N)CCC#N)cc2nc1C` the “Percent Effect” value was -2.079%. In the case of `CCN(CC1CCOC1)C(=O)c1ccccc1S(C)(=O)=O` (centres undefined), the “Percent Effect” value is reported as 84.82%. `Cc1cc(C(=O)N[C@H]2CC[C@@]3(CCC(=O)N3C)CC2)no1` was tested, and the “Percent Effect” value was -27.57%. `O=C(NCCc1nnc2n1CCCCC2)N1CCC2(CCCC2)CC1` was tested, and the “Percent Effect” value was -8.228%. `O=C1NCCCCC1Sc1n[nH]c(=O)n1C1CC1` (centres undefined) was tested, and the “Percent Effect” value was -5.028%. In the case of `CC(C)c1nn(C)c(Cl)c1CNCc1ccc2c(c1)OCCO2.Cl`, the “Percent Effect” value is reported as -6.63%. For `O=C(NCC1(Sc2ccccc2)CC1)c1ccc(=O)[nH]n1`, the “Percent Effect” value was 98.28%. In the case of `O=C(Nc1ccc(Cl)cc1C(=O)NCCN1CCOCC1)c1ccco1`, the “Percent Effect” value is reported as 134.1%. With `CC(C)Cc1cc(C(=O)N2CCC(C(=O)N3CCOCC3)CC2)on1` the “Percent Effect” value was -1.733%. In the case of `Cc1ccc(-c2noc(CN3CCC(c4ccn[nH]4)CC3)n2)cc1`, the “Percent Effect” value is reported as -38.16%. With `CC1CCCCN1c1nc2c(c(=O)[nH]1)CCN(Cc1ccccc1O)C2` (centres undefined) the “Percent Effect” value was 110.1%. With `CCn1nc(CC(C)C)cc1C(=O)N1CCC(n2cnnc2)CC1` the “Percent Effect” value was 19.79%. `Cc1ccc(C(C(=O)NC(C)(C)CN2CCCC2)N(C)C)cc1` (centres undefined) was tested, and the “Percent Effect” value was 96.39%. `O=C(c1cccc2c1OCO2)N1CCCCC1Cn1cccn1` (centres undefined) was tested, and the “Percent Effect” value was -4.366%. For `Cc1ccc(S(=O)(=O)NCCNC(=O)c2cncnc2C)cc1`, the “Percent Effect” value was 2.217%. `Cc1ncsc1CCN1CCC(N(C)Cc2noc(C(C)C)n2)C1` (centres undefined) was tested, and the “Percent Effect” value was 6.438%. `CCCOc1ccc(C(=O)N2C[C@@H](CN3CCCC3)[C@@H](CO)C2)cc1Cl` was tested, and the “Percent Effect” value was 0.3871%. With `O=C(Cc1cccs1)N1CCCCC1c1ccn2ccnc2n1` (centres undefined) the “Percent Effect” value was 83.71%. In the case of `O=C(CCc1ccccc1)N1CCC(N2CCNC2=O)CC1`, the “Percent Effect” value is reported as 0.2283%. For `Cn1cc(N2CC3(CCN(CC4CCOCC4)CC3)OCC2=O)cn1.O=C(O)C(F)(F)F`, the “Percent Effect” value was -12.75%. `CCn1ncnc1C1CC(=O)NCc2nc(N3CCCC3)sc21` (centres undefined) was tested, and the “Percent Effect” value was 88.25%. In the case of `Nc1cc(C(=O)NC2CCCN(CCCc3ccccc3)C2)ccn1` (centres undefined), the “Percent Effect” value is reported as 96.33%. `Cc1ccc2nc(C(=O)N3C[C@@H](C(=O)O)[C@H](c4ccccc4)C3)cn2c1` was tested, and the “Percent Effect” value was 107.2%. For `COc1ccccc1CNCCc1cccc(C(N)=O)c1`, the “Percent Effect” value was -10.3%. `O=C(C1CCS(=O)(=O)C1)N1CCC(=Cc2cccc(F)c2)CC1` (centres undefined) was tested, and the “Percent Effect” value was 0.7274%. `COc1cc(NC(=O)c2cccc(N(C)C)c2)cc(OC)c1` was tested, and the “Percent Effect” value was 6.421%. `O=C(NC(CO)CO)c1coc(COc2cccc(F)c2)n1` was tested, and the “Percent Effect” value was 9.537%. For `Cc1ccsc1CNC(=O)CCc1c(C)nc2cc(O)nn2c1C`, the “Percent Effect” value was 106.8%. In the case of `CCC(O)CN(CC(=O)Nc1cc(C)no1)c1ccccc1` (centres undefined), the “Percent Effect” value is reported as 5.147%. For `COC(=O)CNC(=O)c1ccc(OC2CCN(S(C)(=O)=O)CC2)c(Cl)c1`, the “Percent Effect” value was -7.47%. `CC(C1CC1)N(C)C(=O)c1ccc(-n2ncc(C#N)c2N)cc1` (centres undefined) was tested, and the “Percent Effect” value was 117.6%. In the case of `CCOC(=O)N1CCC(NCC2CCN(c3cnn(C)c(=O)c3)C2)CC1` (centres undefined), the “Percent Effect” value is reported as -6.682%. `Cc1nc(COC[C@@]23CCC[C@@H]2CN(CC2CCOCC2)C3)cs1.O=C(O)C(F)(F)F` was tested, and the “Percent Effect” value was 1.66%. `Cc1ccc(C(=O)NCCCC2(C3OCCO3)CCOCC2)cc1C` was tested, and the “Percent Effect” value was -3.842%. For `Cc1nc(C)c(C(=O)N2CCc3c(C)cccc32)o1`, the “Percent Effect” value was -0.835%. In the case of `CCc1nnc2n1CCN(CC(=O)Nc1sccc1C#N)C2`, the “Percent Effect” value is reported as 8.043%. With `Cc1ncc(CN(C)C(=O)Nc2cccc(N3CCOC3=O)c2)s1` the “Percent Effect” value was -2.518%. With `O=C(N1CCCC1)N1CCC(c2nccn2Cc2cscn2)CC1` the “Percent Effect” value was -4.277%. With `c1cn(CCNc2nc(NC3CC3)nc3c2CCNCC3)nn1` the “Percent Effect” value was -2.29%. With `CN(C)C(=O)CO[C@H]1CN(Cc2ccsc2)[C@@H]2COC[C@H]12.O=C(O)C(F)(F)F` the “Percent Effect” value was 92.71%. In the case of `CN(C)C(=O)c1ccc(C(C(=O)O)N(C)Cc2ccccc2Cl)cc1` (centres undefined), the “Percent Effect” value is reported as 24.87%. In the case of `c1coc(-c2nc3c(c(NCc4n[nH]c5c4CCC5)n2)CCNCC3)c1`, the “Percent Effect” value is reported as -11.22%. In the case of `Cc1ccc(=O)n(CC2(O)CCN(Cc3cnc(C)nc3)CC2)n1`, the “Percent Effect” value is reported as -9.776%. In the case of `O=C(Nc1cccnc1)c1ccc(-n2cncn2)nn1`, the “Percent Effect” value is reported as 4.763%. With `CC(C)=CCN1CCC(c2nccn2Cc2cscn2)CC1` the “Percent Effect” value was 3.314%.
